TCR activator: Activators of T cell receptors: qHTS campaign. primary human leukocytes, anti-CD3, IL-2 HTRF, 48 h. Potency, µM (titrated, usually from 9.22 µM), hits mostly activators. 330,000 tested, under 10 active. AID 504894, 2011
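Activity was scored as IL-2 release from primary human leukocytes given only a TCR signal (a-CD3 beads) plus compound for 48 hr. Detection used a two-antibody HTRF format read at 665nm.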
FEN1 inhibitor: qHTS Assay for the Inhibitors of Human Flap endonuclease 1 (FEN1). P39748. Recombinant FEN1 flap cleavage, fluorescence, 15 min. Potency, µM (titrated, usually from 114 µM), most hits filed as inhibitors. 390,000 tested, 0.35% active. AID 588795, 2011; also: nearly all actives have a fitted effect of over 65% in size
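Enzyme 10 nM, 15 min RT preincubation with compound; start with substrate 50 nM final; reads at 0 and 15 min; qHTS titration, four-parameter Hill fit.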
PI5P4Ka inh: qHTS for Inhibitors of phosphatidylinositol 5-phosphate 4-kinase (PI5P4K); Phosphatidylinositol 5-phosphate 4-kinase type-2 alpha (Homo sapiens), P48426; max response, %; 330,000 tested, 1.2% active; AID 652105, 2013; PI5P4Kalpha enzyme, ADP-Glo luminescence, 60 min; active compounds read low; active = max response of -50% or lower; inconclusive = between -30% and -50%; inactive = -30% or higher; also: value at the top dose of about 77 µM
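PI5P4Kalpha ADP-Glo assay; 5 microM ATP final; 60 min RT reaction; HEPES pH 7.4/EGTA/CHAPS, 5% DMSO; controls lacking substrate or enzyme; luminescent end-point.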
WRN inhibitor: qHTS for Inhibitors of WRN Helicase | Bifunctional 3'-5' exonuclease/ATP-dependent helicase WRN (Homo sapiens), Q14191 | AID 651768, 2012 | Potency, µM (doses to about 114 µM), actives largely listed as inhibitors | WRN helicase unwinding, fluorescent forked duplex, kinetic | 360,000 tested, 0.46% active; also: nearly all actives have a fitted effect of over 55% in size
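WRN at 20 nM final was preincubated with compound for 15 min at room temperature; reaction started with 100 nM forked duplex oligonucleotide carrying fluorophore and quencher plus 2 mM ATP (final). Unwinding followed kinetically by red fluorescence (ex 525/em 598 nm).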
PLK1 PBD inh: qHTS for Inhibitors of PLK1-PDB (polo-like kinase 1 - polo-box domain): Primary Screen; Plk1 PBD binding of FITC phosphopeptide, fluorescence polarization; Potency, µM, hits mostly inhibitors; 360,000 tested, 2.8% active; AID 720504, 2013; also: series mostly up to about 57 µM; nearly all actives have a fitted effect of over 65% in size
VDR inh: Inhibitors of the vitamin D receptor (VDR): qHTS. Vitamin D3 receptor (Homo sapiens), P11473. VDR-SRC2-3 peptide fluorescence polarization, 2 h. Potency, µM, usual class: inhibitors. 400,000 tested, 0.93% active. AID 504847, 2011
Target sequence (P11473 whole entry, looked up): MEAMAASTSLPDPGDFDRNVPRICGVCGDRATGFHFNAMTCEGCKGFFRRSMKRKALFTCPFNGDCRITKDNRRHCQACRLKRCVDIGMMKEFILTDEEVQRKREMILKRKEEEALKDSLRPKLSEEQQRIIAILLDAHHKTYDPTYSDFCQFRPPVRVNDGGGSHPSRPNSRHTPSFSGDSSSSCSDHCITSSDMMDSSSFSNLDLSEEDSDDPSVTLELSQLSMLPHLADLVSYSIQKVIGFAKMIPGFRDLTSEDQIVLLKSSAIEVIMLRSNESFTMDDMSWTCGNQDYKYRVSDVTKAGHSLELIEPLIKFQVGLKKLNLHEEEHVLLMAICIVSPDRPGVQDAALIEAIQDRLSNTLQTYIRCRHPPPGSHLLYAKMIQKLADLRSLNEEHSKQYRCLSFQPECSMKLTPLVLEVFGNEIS
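The screen uses fluorescence polarization to detect compounds that interfere with recruitment of the SRC2-3 coactivator peptide to VDR; plates are read after 2 h at room temperature.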
Of the large screens only hits and unclear results are named; the others gave an inactive call; ! = a repeat was not active. In the library only some 3.7% were active in any assay of this set; here they are far more common. Unless noted, calls follow the shape of the dose curve; as a rule, active = well fitted curve in the direction sought with a large enough effect; inconclusive = small, poorly fitted or top-dose-only effect, or another doubt; inactive = no such curve, though single readings can be large; an effect the other way counts as inactive or inconclusive.

O=C(O)c1cc(O)c(O)c(O)c1	VDR inh 50.1µM! (no result: TCR activator, FEN1 inhibitor, PI5P4Ka inh, WRN inhibitor, PLK1 PBD inh)
CN1C(=O)C(=Cc2ccccc2OCc2ccc(C(=O)O)cc2)C(=O)N(C)C1=O	WRN inhibitor inconclusive, PLK1 PBD inh 11.9µM, VDR inh inconclusive
Cc1cccc(N2C(=O)NC(=O)/C(=C\c3cnc(-c4ccccc4)nc3)C2=O)c1	PI5P4Ka inh -51.5, WRN inhibitor inconclusive, PLK1 PBD inh 5.97µM, VDR inh 50.1µM
CN1C(=O)C(=Cc2ccc(OCC(=O)Nc3ccccc3)cc2)C(=O)N(C)C1=O	WRN inhibitor inconclusive, PLK1 PBD inh 7.52µM, VDR inh inconclusive
O=C1NC(=O)N(c2ccc3c(c2)OCO3)C(=O)/C1=C\c1ccsc1	PLK1 PBD inh 4.74µM, VDR inh inconclusive
Cn1cccc1-c1cccnc1	none (no result: TCR activator, FEN1 inhibitor, PI5P4Ka inh, WRN inhibitor, PLK1 PBD inh)
CC/C=C\C/C=C\C/C=C\C/C=C\C/C=C\CCCC(=O)NCCc1ccc(O)c(O)c1	none (no result: TCR activator, FEN1 inhibitor, PI5P4Ka inh, WRN inhibitor, PLK1 PBD inh)
CN1C(=O)C(=Cc2ccccc2OCc2ccccc2Cl)C(=O)N(C)C1=O	WRN inhibitor inconclusive, PLK1 PBD inh 2.99µM, VDR inh inconclusive
CCCCCn1c(SCCCC)nc2c1c(=O)[nH]c(=O)n2C	PLK1 PBD inh 26.7µM, VDR inh inconclusive
CN1C(=O)C(=Cc2ccccc2OCCOc2ccc([N+](=O)[O-])cc2)C(=O)N(C)C1=O	PI5P4Ka inh inconclusive, PLK1 PBD inh 2.99µM, VDR inh inconclusive
CS(=O)(=O)N1CCC2(CCCN(Cc3ccncc3)C2)CC1	none (no result: TCR activator, FEN1 inhibitor, PI5P4Ka inh, WRN inhibitor, PLK1 PBD inh)
c1ccc2c(c1)c1cc[n+]2CCCCC[n+]2ccc(c3ccccc32)NCCCCCN1	none (no result: TCR activator, FEN1 inhibitor, PI5P4Ka inh, WRN inhibitor, PLK1 PBD inh)
Cc1ccc(N2C(=O)/C(=C/N3CCN(C(=O)c4ccco4)CC3)C(=O)NC2=S)cc1C	WRN inhibitor inconclusive, PLK1 PBD inh 23.8µM
Cc1cccc(-n2c(O)c(C)c(=O)[nH]c2=S)c1	PI5P4Ka inh inconclusive, PLK1 PBD inh 11.9µM
CCOC(=O)c1c(-n2c(C)cc(C=C3C(=O)NC(=S)NC3=O)c2C)sc2c1CCCC2	FEN1 inhibitor inconclusive, PI5P4Ka inh -63.3, WRN inhibitor 56.2µM, PLK1 PBD inh 0.299µM, VDR inh inconclusive
O=[N+]([O-])c1cccc(O)c1	none
Cc1ccc(N2C(=O)NC(=O)/C(=C/c3cnc(-c4ccccc4)nc3)C2=O)cc1C	PI5P4Ka inh -51.7, WRN inhibitor inconclusive, PLK1 PBD inh 4.23µM, VDR inh 31.6µM
COc1cc(/C=C/c2nc3ccccc3c(=O)n2-c2ccc(Br)c(C)c2)ccc1O	none (no result: TCR activator, PI5P4Ka inh, WRN inhibitor, PLK1 PBD inh)
CC1=NNC(=O)C1C(c1ccc(F)cc1)C(C#N)C#N (centres undefined)	PLK1 PBD inh 29.9µM, VDR inh inconclusive
CC(C)C[C@H]1CNC(=S)N1CC1CCN(CC2CCC(C(C)(C)C)CC2)CC1 (some centres undefined)	FEN1 inhibitor inconclusive
CC(C)c1ccc(N2C(=O)NC(=O)/C(=C\c3cnc(-c4ccccc4)nc3)C2=O)cc1	PI5P4Ka inh inconclusive, WRN inhibitor inconclusive, PLK1 PBD inh 21.2µM
CCCCC1(C2CCCC2)Cc2cc(OCCCC(=O)O)c(Cl)c(Cl)c2C1=O (centres undefined)	VDR inh 39.8µM (no result: TCR activator, FEN1 inhibitor, PI5P4Ka inh, WRN inhibitor, PLK1 PBD inh)
C[C@@H]1O[C@@H](O[C@H]2C[C@@H](O)[C@]3(CO)[C@@H]4C(CC[C@]3(O)C2)[C@@]2(O)CC[C@H]([C@@H]3COC(=O)C3)[C@@]2(C)C[C@H]4O)[C@H](O)[C@H](O)[C@H]1O (some centres undefined)	FEN1 inhibitor inconclusive (no result: TCR activator, PI5P4Ka inh, WRN inhibitor, PLK1 PBD inh)
CCOC(=O)c1c(NC(=O)c2c(N)n(CCCOC)c3nc4ccccc4nc23)sc2c1CCCC2	none (no result: PI5P4Ka inh)
c1ccc2sc(C3(N4CCCC4)CCCCC3)cc2c1	none (no result: TCR activator, FEN1 inhibitor, PI5P4Ka inh, WRN inhibitor, PLK1 PBD inh)
C[C@@]12CC(c3ccoc3)OC(=O)C1CC[C@@]1(C)C2C2C=C[C@@]1(O)C(=O)O2 (some centres undefined)	none (no result: TCR activator, FEN1 inhibitor, PI5P4Ka inh, WRN inhibitor, PLK1 PBD inh)
C=CCN1C(=O)NC(=O)/C(=C/c2cnc(SC)nc2)C1=O	PI5P4Ka inh -57.2, WRN inhibitor inconclusive, PLK1 PBD inh 10.6µM, VDR inh 28.2µM

High-throughput results as filed in PubChem.
